PubChem BioAssay AID2331 (The Scripps Research Institute Molecular Screening Center, 2010)
Some of the results follow. Unmarked numbers belong to inactive results. The source made the active and inactive calls. No stated cut-off is given here; in the data, active means inhibition above about 9.5%; inactive means the rest.

target: Serine/threonine-protein phosphatase 5 (Homo sapiens) (UniProt P53041); assay: PP5 phosphatase inhibitors, confirmation, biochemical, fluorescence, human (AID 2331); details: Purified PP5, fluorogenic phosphatase substrate, at 6.7 µM, active compounds read high
Sequence (P53041 whole entry, looked up): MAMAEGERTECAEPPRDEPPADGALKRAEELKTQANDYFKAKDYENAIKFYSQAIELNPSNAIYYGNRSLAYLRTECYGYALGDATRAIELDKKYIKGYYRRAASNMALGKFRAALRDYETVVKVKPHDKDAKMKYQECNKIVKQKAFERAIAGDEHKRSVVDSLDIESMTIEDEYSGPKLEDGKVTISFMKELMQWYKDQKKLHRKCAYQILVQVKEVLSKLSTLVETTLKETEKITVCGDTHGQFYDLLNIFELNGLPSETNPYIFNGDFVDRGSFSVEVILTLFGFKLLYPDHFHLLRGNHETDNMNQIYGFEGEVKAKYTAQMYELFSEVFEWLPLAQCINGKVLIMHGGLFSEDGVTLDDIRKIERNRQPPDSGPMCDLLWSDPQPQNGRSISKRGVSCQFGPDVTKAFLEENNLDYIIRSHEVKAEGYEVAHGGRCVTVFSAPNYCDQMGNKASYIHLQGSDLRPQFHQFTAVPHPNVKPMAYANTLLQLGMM

Compound | inhibition
O=[N+]([O-])c1cccc2ncccc12 | -1.87%
COc1ccc(OC)c(C(=O)c2ccc(C(=O)O)cc2)c1 | -7.99%
CN(c1ccccc1)S(=O)(=O)c1ccc(NC(=O)COc2ccccc2)cc1 | 1.21%
N#Cc1c(N2CCCCC2)nc(N)c2c(N)nc(SCC(=O)O)cc12 | 36.8% (active)
CCOC(=O)Nc1ccc2c(c1)N(C(=O)CN1CCN3CCCC3C1)c1ccccc1CC2 (stereo not drawn) | -4.11%
COc1cc(/C=C2/SC(=S)N(Cc3ccccc3)C2=O)cc(OC)c1O | 0.02%
O=c1ccc2c(-c3ccccc3S(=O)(=O)O)c3ccc(O)c(O)c3oc-2c1O | 3.55%
COCCN1C=C2C(=O)C(C)(OC(=O)C3CCCC3)C(=O)C=C2C=C1c1ccsc1 (stereo not drawn) | 43.5% (active)
Cc1sc(NC(=O)C2C3CCC(O3)C2C(=O)O)c(C(=O)OC(C)C)c1-c1ccc(Cl)cc1 (stereo not drawn) | 3.03%
CCN1CCN(CCNC(=O)c2ccc(/C=C3/Sc4ccccc4N(Cc4cccc(C)c4)C3=O)cc2)CC1 | 1.06%
O=C(O)c1n[nH]nc1-c1ccccc1 | 41.3% (active)
CN(C)c1nc(N)nc(CSc2nnnn2-c2cccc3ccccc23)n1 | -0.03%
C[C@@]12C(=O)N(c3cccc(Br)c3)C(=O)N1[C@H](c1ccc(Cl)cc1)[C@@H]1C(=O)N(C3CCCCC3)C(=O)[C@@H]12 | 7.67%
Cc1nc(NC(CC(C)C)C(=O)O)c2nc(C)oc2n1 (stereo not drawn) | -2.93%
O=C(C1=C[C@H](c2ccc(C(F)(F)F)cc2)C[C@H](OCc2ccc(CO)cc2)O1)N1CCN(Cc2ccccc2)CC1 | 3.97%
COc1cc(C(F)(F)F)c(C(=O)N(C)c2ccc(Cl)cc2)cn1 | -0.02%
Cc1nnc(SCc2nc3ccccc3nc2C)s1 | -2.92%
CNC(=S)NNC(=O)c1oc2nc(-c3ccccc3)cc(-c3ccco3)c2c1N | -5.36%
